This is a sample that favours compounds with a hit; in the whole collection about 9.3% have one here.
HCMV inh: human cytomegalovirus inhibition; HFF cells, HCMV-luciferase reporter, 72 h; active compounds read low; activity change, negative = inhibition, % at 57.5 µM; 410,000 compounds, 4.5% hits; AID 1259415; in the data active means activity change below about -60%; inconclusive means no clear call, values can overlap the other calls; inactive means above about -39%
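HFF cells seeded 16 h at 37C, treated with compounds, infected with luciferase-reporter HCMV at MOI 1 PFU/cell; luciferase read at 72 h post infection, normalized to buffer-only and Salinomycin controls.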
Vaccinia mCherry: vaccinia inhibition (mCherry reporter) | Vaccinia virus mCherry reporter infection, fluorescence | Potency, µM (series often up to 36.5 µM), for inactives: at the highest dose activity change, negative = inhibition, usual class: inhibitors | 310,000 compounds, 0.63% hits | AID 720579; calls by dose curve; tested in A549 cells; further: potency means the concentration at half of the fitted maximal effect; nearly all actives have a fitted effect of over 35% in size
FMDV antiviral: blocks foot and mouth disease virus; 410,000 compounds, 1.2% hits; Potency, µM (series often up to 57.9 µM), without a hit: top-dose activity change, negative = inhibition, hits mostly inhibitors; FMDV antiviral cell-based qHTS; calls by dose curve; tested in HEK293T cells; further: read-out not given here; potency means the concentration at half of the fitted maximal effect; nearly all actives have a fitted effect of over 45% in size
VACV Venus inh: vaccinia inhibition (Venus reporter); Vaccinia virus Venus reporter expression, fluorescence; Potency, µM (titrated, usually from 36.5 µM), for the others: at the top dose activity change, negative = inhibition, hits mostly inhibitors; 330,000 compounds, 0.46% hits; AID 720580; calls by dose curve; tested in A549 cells; further: potency means the concentration at half of the fitted maximal effect; nearly all actives have a fitted effect of over 30% in size
Sm TGR inh: blocks Schistosoma mansoni thioredoxin glutathione reductase. purified TGR, DTNB reduction, TNB absorbance 405 nm. Potency, µM (doses to about 114 µM), inactives show at the top dose activity change, negative = inhibition, most hits filed as inhibitors. 360,000 compounds, 3% hits. AID 485364; further: potency means the concentration at half of the fitted maximal effect; nearly all actives have a fitted effect of over 60% in size
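TGR 20 nM + NADPH 100 uM (dispensed conc.), cpd preinc 15 min RT; start with NADPH (500 uM addition) then DTNB (15 mM addition). Kinetic TNB absorbance, 405 nm filter. Four-parameter Hill fit across titration.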
HCV inh: inhibitors of hepatitis C virus infection; Huh7.5.1 HCVcc-Cre infection, luciferase reporter, 44 h; 340,000 compounds, 3.4% hits; Potency, µM (highest dose often 41.8 µM), for the others: at the highest dose activity change, negative = inhibition, most hits filed as inhibitors; further: potency means the concentration at half of the fitted maximal effect
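Luciferase read-out (15 sec integration) after a 15 min room-temperature substrate step quantifies HCVcc-Cre infection. Cells, 1,000 per well, had compound added 4 h post-plating, then virus at ~0.5 moi, and were cultured 44 h.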
* = called active by the depositor; i = inactive; ? = inconclusive; . = not tested or not shown; [ ] = remark or other dose. Unless noted, the call rests on the fitted dose curve; in most records, active means well fitted curve in the direction sought with a large enough effect; inconclusive means small, poorly fitted or top-dose-only effect, or another doubt; inactive means no such curve, though single readings can be large; an effect the other way counts as inactive or inconclusive. On the % scale 0 is the no-effect control and ±100 the full control effect.

SMILES | HCMV inh | Vaccinia mCherry | FMDV antiviral | VACV Venus inh | Sm TGR inh | HCV inh
COc1ccc(C(C)=O)cc1Cn1c(=O)cc(C)[nH]c1=O | 41 | -9% | -2% | 1% | 40µM* | 3%
COc1cc2sc(-c3ccccc3OC)c(-c3ccc(OCCN4CCCCC4)cc3)c2cc1OC | -18 | -22% | ? | ? | . | 11µM*
C=CCN1C=C2C(=O)C(C)(OC(=O)c3cnc4ccccc4n3)C(=O)C=C2C=C1/C=C/COC (stereo unspecified) | -4 | -13% | -10% | -16% | . | 8%
CCc1ccc(NC(=O)c2ccc(NS(=O)(=O)c3c(C)noc3C)cc2)cc1 | -9 | -8% | -2% | -5% | 3% | .
CC[C@]12c3[nH]c4cc(-c5ccco5)ccc4c3CCN1C(=O)[C@@H](CC(=O)NC/C=C(\C)CCC=C(C)C)C[C@@H]2C(=O)N1CCN(C(=O)c2ccco2)CC1 | . | ? | ? | ? | . | 13µM*
Cc1cc(Cl)ccc1NC(=S)NCc1ccc(S(N)(=O)=O)cc1 | ? | -10% | -1% | -6% | ? | -12%
CCOc1ccsc1C(=O)O | -2 | 0% | 2% | -22% | 0% | 3.2µM*
Cc1cccc(-c2cc(C(=O)NCCCn3ccnc3)c3ccccc3n2)c1 | . | . | . | . | 1% | .
FC(F)(F)c1cccc(Cn2nnnc2-c2ccc(Cl)cc2)c1 | ? | . | -12% | . | -4% | -4%
CC1=CC(c2ccc(Cl)cc2)n2nc(NC(=O)c3ccccc3)nc2N1 (stereo unspecified) | -10 | -22% | -11% | -7% | 45µM* | -7%
COc1ccc(NS(=O)(=O)c2cc([N+](=O)[O-])ccc2N/N=C/c2c(C)[nH]c3ccccc23)cc1 | 33 | -14% | 21% | -3% | . | 11µM*
Cn1nc(-c2ccccc2)nc2c(=O)n(C)c(=O)nc1-2 | . | 1µM* | . | 1µM* | . | .
CC(C)(C)NC(=O)C(c1ccncc1)N(C(=O)Cn1nnc(-c2ccc(F)cc2)n1)c1cccc(F)c1 (stereo unspecified) | 17 | -18% | -26% | -12% | -1% | -1%
CCCn1c(SCC(=O)NC(=O)NCc2ccco2)n[nH]c1=O | . | . | . | . | 40µM* | 14%
COc1ccccc1C1C2=C(N=C3SCC(=O)N31)c1ccccc1CC2 (stereo unspecified) | 14 | . | 0% | -11% | -17% | -2%
C=CCNC(=S)NC(=O)c1ccc(C)c(Br)c1 | -19 | -17% | 18% | -8% | 32µM* | -27%
O=C(Nc1cccc(Br)c1)Nc1nc2c(s1)CCCCCC2 | -86* | -21% | -4% | -16% | 10% | .
CC(C)Oc1ccc(CNC(=O)c2cc3cccc4c3n2CC(C)S4)cc1 (stereo unspecified) | 0 | -13% | -7% | -3% | 10% | .
Cc1cc(SCC(=O)c2ccc(O)c(O)c2)n2nc(C)c(-c3ccccc3)c2n1 | -30 | 11µM* | -22% | -29% | 0% | 11µM*
N#C/C(=C\c1ccccc1)C(=O)Nc1cc(S(=O)(=O)N2CCOCC2)ccc1N1CCCC1 | 198 | -8% | ? | -12% | -5% | -2%
O=C(Nc1ccc(F)cc1)NC1(C(=O)NCc2ccc3c(c2)OCO3)CCCCC1 | 25 | . | 75% | . | 0% | -27%
Cc1ccccc1NC(=O)Cc1nc(COC(=O)c2cccc(O)c2)cs1 | 82 | . | -16% | . | -2% | ?
COc1cc(CNCCSc2nnnn2C)ccc1OCc1ccc(F)cc1 | -77* | 0% | 0% | -9% | 18% | .
COc1ccc(C(=O)NNC(=O)CSc2nnc3ccccn23)cc1OC | 6 | -2% | 8% | -7% | . | -11%
O=C(c1ccc2c(c1)OCCO2)N1CCN(c2ccc(C(F)(F)F)cn2)CC1 | -60* | -4% | ? | -21% | . | .
SMILES | HCMV inh | Vaccinia mCherry | FMDV antiviral | VACV Venus inh | Sm TGR inh | HCV inh
O=C(OCc1ccc(F)cc1)c1cccnc1Cl | -60* | 0% | -23% | -13% | 1% | 14%
Cc1nc(-c2ccccn2)nc(SCC(=O)c2ccc(F)cc2)c1Cl | ? | . | -19% | . | 7% | ?
COc1ccc(S(=O)CC(=O)Nc2ccc(Cl)cc2Cl)cc1 (stereo unspecified) | -66* | -12% | -10% | 0% | -3% | -2%
CCOc1ccc(NS(=O)(=O)c2cccc(C(=O)N3CCN(C/C=C/c4ccccc4)CC3)c2)cc1 | ? | i | 28µM* | ? | . | ?
COc1ccc(C(c2nnnn2C(C)(C)C)N2CCN(c3nc4ccccc4s3)CC2)cc1 (stereo unspecified) | 28 | . | -22% | -1% | -14% | 15%
O=C(CSc1nnc(C2CC2)n1Cc1ccco1)NCC(F)(F)F | 26 | -2% | 24% | -12% | 35µM* | 2%
COC(=O)Cc1ccc(NC(=O)c2ccc(NC(=O)c3ccco3)cc2)cc1 | -83* | -21% | -14% | -4% | 12% | ?
O=[N+]([O-])c1ccc2c(c1)ncn2CCc1ccccc1 | ? | . | -16% | . | 2% | 10%
CCOc1ccc(C(=O)NC2CC(=O)N(c3ccc(C)cc3)C2)cc1OCC (stereo unspecified) | -21 | -8%[7.34 µM] | -10% | -5%[7.34 µM] | -3% | .
COc1ccc(-c2c(C)nn3c(-c4ccccc4)cc(C)nc23)cc1 | 14 | 10% | -29% | -3% | 7% | 11µM*
